About 8,800 targets were measured; listed, in parts, are those with a hit and a random draw of the rest. About 0.5% of all pairs of compound and target were hits.
What was measured:
Assay in all cases: log2 fold change, soluble protein after heating vs DMSO (PISA); higher = thermal stabilisation; K562 lysate, 10 uM; active = over 0.2 and 3.5 SD of the protein, either way, in both replicates (recomputed)
[1] = compound: C1=CC=C(C=C1)[C@H](COC2=CC3=C(C=C2)NC(=O)N3)NC(=O)C4=CC=CN(C4=O)CC5=CC(=C(C=C5)F)F
In short: (§1)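 Dounce homogenisation of K562 pellets in PBS pH 7.4 with 1 mM MgCl2 produced a crude extract, used at 1 mg/mL protein. Exposure to 10 μM compound lasted 30 min, and aliquots were then heated for 3 min across 48°C-58°C, pooled and brought to 0.5% NP-40 at 4°C. The supernatant after 21,000xg for 90 min was quantified by TMTpro 16plex LC-MS/MS with channel sums equalised. Duplicate values are given as log-two fold change in thermal stability relative to solvent controls.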

[2] = compound: CC1=C(SC2=C1C(=N[C@H](C3=NN=C(N32)C)CC(=O)N)C4=CC=C(C=C4)Cl)C
In short: as §1

[3] = compound: Cc1sc2c(c1C)C(c1ccc(Cl)cc1)=N[C@@H](CC(=O)OC(C)(C)C)c1nnc(C)n1-2
In short: as §1

[4] = compound: CC1=C2C(=CC=C1)N=C(N(C2=O)C3=CC=CC=C3C)CN4C=NC5=C(N=CN=C54)N
In short: as §1

[5] = compound: c1ccc([C@@H]2C[C@H]2NC2CCNCC2)cc1
In short: as §1

Measured: log2 fold change

PTK2 isoform 2 (UniProt Q05397)
inactive: [1] 0.07 | [2] 0.081 | [3] -0.324

PUS3 (UniProt Q9BZE2)
inactive: [1] -0.006 | [2] -0.089 | [4] -0.073 | [3] 0.082 | [5] 0.135

PIP5K1A (UniProt Q99755)
inactive: [1] -0.058 | [2] 0.067 | [3] 0.059 | [5] -0.096

PDE4DIP (UniProt E9PS60)
inactive: [4] 0.074 | [3] -0.12 | [5] -0.257

PRKAB2 (UniProt O43741)
UniProt O43741, sequence (O43741 whole entry, looked up): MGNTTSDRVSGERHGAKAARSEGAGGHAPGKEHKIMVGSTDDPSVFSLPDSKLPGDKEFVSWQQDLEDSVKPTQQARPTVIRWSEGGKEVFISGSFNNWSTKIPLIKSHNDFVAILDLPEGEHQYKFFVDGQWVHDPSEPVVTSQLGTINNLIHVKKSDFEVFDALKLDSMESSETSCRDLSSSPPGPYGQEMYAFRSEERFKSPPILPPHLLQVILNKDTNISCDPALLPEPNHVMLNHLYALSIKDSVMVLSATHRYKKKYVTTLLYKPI
inactive: [1] 0.1 | [2] -0.012 | [4] 0.009 | [3] -0.047 | [5] -0.418

PIAS2 (UniProt O75928)
inactive: [4] 0.001 | [3] 0.046

PSTPIP2 (UniProt Q9H939)
UniProt Q9H939, sequence (Q9H939 whole entry, looked up): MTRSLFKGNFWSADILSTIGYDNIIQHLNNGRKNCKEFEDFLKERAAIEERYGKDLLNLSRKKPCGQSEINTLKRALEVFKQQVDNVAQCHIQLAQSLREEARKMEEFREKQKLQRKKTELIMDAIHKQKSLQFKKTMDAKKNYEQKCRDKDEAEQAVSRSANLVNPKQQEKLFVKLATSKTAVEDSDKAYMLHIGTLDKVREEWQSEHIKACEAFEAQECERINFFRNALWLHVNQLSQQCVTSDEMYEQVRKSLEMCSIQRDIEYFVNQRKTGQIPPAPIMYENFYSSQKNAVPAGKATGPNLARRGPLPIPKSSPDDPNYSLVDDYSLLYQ
inactive: [1] 0 | [2] -0.01 | [4] 0.046 | [3] 0 | [5] 0.027

PPIL3 (UniProt Q9H2H8)
UniProt Q9H2H8, sequence (Q9H2H8 whole entry, looked up): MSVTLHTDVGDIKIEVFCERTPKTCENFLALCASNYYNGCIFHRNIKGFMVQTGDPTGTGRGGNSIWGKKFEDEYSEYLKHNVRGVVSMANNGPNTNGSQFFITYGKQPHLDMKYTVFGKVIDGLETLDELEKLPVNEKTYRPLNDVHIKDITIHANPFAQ
active: [5] -0.237
inactive: [1] 0.067 | [2] -0.012 | [4] 0.035 | [3] 0.028

PRR4 (UniProt Q16378)
inactive: [4] -0.076 | [5] -0.269

PRADC1 (UniProt Q9BSG0)
inactive: [1] 0.267 | [2] 0.021 | [3] -0.029 | [5] 0.018

PCBP2 (UniProt F8VRH0)
inactive: [5] 0.232

PMPCA (UniProt Q10713)
inactive: [1] 0.019 | [2] 0.031 | [4] 0.028 | [3] -0.013 | [5] -0.012

POM121C (UniProt A8CG34)
inactive: [1] 0.058 | [2] 0.042 | [5] -0.02

PYGO2 (UniProt Q9BRQ0)
UniProt Q9BRQ0, sequence (Q9BRQ0 whole entry, looked up): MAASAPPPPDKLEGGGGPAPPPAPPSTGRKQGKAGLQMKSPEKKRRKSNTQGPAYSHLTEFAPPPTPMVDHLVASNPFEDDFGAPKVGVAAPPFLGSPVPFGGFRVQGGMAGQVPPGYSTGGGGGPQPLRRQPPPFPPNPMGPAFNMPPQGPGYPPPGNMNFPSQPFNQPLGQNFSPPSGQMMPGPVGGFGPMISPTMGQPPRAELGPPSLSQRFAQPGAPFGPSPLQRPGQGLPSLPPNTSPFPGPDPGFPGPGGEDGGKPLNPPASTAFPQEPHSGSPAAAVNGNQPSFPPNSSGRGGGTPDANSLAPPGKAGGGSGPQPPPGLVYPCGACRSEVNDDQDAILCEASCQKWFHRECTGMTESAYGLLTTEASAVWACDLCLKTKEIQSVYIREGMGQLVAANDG
inactive: [1] 0.064 | [2] 0.031 | [3] 0.024 | [5] 0.011

PRPH isoform 2 (UniProt P41219)
inactive: [1] 0.002 | [2] -0.006 | [4] 0.03 | [3] -0.059 | [5] 0.119

POLR2F (UniProt U3KPV3)
inactive: [3] -0.113

PIP4K2B (UniProt P78356)
inactive: [1] -0.063 | [2] -0.078 | [4] -0.014 | [3] 0.036 | [5] -0.108

PLEKHF1 (UniProt Q96S99)
UniProt Q96S99, sequence (Q96S99 whole entry, looked up): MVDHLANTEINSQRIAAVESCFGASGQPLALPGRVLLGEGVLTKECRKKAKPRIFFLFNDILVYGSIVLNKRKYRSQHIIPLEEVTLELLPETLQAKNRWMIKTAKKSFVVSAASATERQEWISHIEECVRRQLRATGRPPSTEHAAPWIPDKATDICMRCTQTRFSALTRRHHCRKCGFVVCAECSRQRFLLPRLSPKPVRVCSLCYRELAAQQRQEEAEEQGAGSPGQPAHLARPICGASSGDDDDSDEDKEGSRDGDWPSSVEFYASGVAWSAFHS
inactive: [1] -0.019 | [2] 0.034 | [4] 0.029 | [3] 0.01 | [5] 0.014

PPP1R11 (UniProt O60927)
UniProt O60927, sequence (O60927 whole entry, looked up): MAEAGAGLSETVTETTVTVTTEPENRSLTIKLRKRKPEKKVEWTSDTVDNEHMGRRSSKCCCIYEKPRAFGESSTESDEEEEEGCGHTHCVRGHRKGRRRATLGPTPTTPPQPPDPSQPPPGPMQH
inactive: [1] -0.025 | [2] -0.095 | [3] 0.014 | [5] 0.001

PNPLA4 (UniProt P41247)
inactive: [4] -0.009 | [3] 0.201 | [5] -0.019

PRG4 (UniProt Q92954)
active: [5] -1.18
inactive: [1] 0.03 | [2] -0.081 | [3] -0.059

PDIA4, A0A499FI48
inactive: [3] 0.083 | [5] 0.564

PDCD10 (UniProt Q9BUL8)
UniProt Q9BUL8, sequence (Q9BUL8 whole entry, looked up): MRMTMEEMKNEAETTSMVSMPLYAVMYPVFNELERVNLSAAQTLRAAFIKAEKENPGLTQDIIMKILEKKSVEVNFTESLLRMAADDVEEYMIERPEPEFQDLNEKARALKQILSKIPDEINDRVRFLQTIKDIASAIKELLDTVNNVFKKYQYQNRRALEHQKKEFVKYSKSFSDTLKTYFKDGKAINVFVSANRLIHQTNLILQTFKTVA
inactive: [1] -0.005 | [2] 0.02 | [4] -0.013 | [3] -0.042 | [5] -0.064

PFN1 (UniProt I3L3D5)
inactive: [1] 0.007 | [2] 0.065 | [5] 0.164

PREP (UniProt H0Y5Y0)
inactive: [5] 0.086

PTPN7 isoform 3 (UniProt P35236)
inactive: [1] -0.028 | [2] 0.002 | [4] -0.031 | [3] 0.015 | [5] -0.012

PDPK1 (UniProt O15530)
UniProt O15530, sequence (O15530 whole entry, looked up): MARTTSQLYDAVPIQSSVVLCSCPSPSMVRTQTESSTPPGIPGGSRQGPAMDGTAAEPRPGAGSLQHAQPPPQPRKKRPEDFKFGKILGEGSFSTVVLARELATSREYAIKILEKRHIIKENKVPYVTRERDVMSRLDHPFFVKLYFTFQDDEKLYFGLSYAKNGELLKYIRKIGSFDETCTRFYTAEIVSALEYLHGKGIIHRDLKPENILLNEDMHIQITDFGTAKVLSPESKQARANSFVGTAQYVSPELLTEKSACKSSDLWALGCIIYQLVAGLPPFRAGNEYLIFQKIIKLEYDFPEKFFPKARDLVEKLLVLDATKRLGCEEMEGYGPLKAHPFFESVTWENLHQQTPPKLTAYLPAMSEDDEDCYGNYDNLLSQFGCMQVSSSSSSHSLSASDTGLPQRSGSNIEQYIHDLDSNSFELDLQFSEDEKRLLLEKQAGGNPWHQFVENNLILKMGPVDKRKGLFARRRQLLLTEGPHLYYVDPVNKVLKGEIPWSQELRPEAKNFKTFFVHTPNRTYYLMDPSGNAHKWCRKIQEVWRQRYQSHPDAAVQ
inactive: [2] 0 | [4] -0.035 | [3] 0.022 | [5] -0.069

PDXDC1 (UniProt Q6P996)
inactive: [1] 0.025 | [2] 0.022 | [4] 0.01 | [3] 0.02 | [5] 0.014

PDF (UniProt Q9HBH1)
UniProt Q9HBH1, sequence (Q9HBH1 whole entry, looked up): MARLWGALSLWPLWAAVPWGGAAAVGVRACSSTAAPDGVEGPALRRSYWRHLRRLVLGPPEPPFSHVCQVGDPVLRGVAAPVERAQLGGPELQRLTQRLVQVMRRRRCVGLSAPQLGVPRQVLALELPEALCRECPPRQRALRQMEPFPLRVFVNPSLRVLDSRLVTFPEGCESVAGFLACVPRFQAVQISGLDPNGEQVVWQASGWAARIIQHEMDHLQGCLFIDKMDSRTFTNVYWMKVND
inactive: [1] -0.056 | [2] -0.007 | [4] -0.024 | [3] 0.024 | [5] 0.028

NA (UniProt Q4G0T1)
inactive: [3] -0.027 | [5] -0.025

PRRC2A (UniProt P48634)
inactive: [1] -0.047 | [2] 0.003 | [4] 0.001 | [3] 0.017 | [5] -0.02

PUF60 isoform 2 (UniProt Q9UHX1)
inactive: [1] 0.091 | [2] 0.109 | [4] 0.035 | [5] 0.238

PLXND1 (UniProt Q9Y4D7)
UniProt Q9Y4D7, sequence (Q9Y4D7 whole entry, looked up): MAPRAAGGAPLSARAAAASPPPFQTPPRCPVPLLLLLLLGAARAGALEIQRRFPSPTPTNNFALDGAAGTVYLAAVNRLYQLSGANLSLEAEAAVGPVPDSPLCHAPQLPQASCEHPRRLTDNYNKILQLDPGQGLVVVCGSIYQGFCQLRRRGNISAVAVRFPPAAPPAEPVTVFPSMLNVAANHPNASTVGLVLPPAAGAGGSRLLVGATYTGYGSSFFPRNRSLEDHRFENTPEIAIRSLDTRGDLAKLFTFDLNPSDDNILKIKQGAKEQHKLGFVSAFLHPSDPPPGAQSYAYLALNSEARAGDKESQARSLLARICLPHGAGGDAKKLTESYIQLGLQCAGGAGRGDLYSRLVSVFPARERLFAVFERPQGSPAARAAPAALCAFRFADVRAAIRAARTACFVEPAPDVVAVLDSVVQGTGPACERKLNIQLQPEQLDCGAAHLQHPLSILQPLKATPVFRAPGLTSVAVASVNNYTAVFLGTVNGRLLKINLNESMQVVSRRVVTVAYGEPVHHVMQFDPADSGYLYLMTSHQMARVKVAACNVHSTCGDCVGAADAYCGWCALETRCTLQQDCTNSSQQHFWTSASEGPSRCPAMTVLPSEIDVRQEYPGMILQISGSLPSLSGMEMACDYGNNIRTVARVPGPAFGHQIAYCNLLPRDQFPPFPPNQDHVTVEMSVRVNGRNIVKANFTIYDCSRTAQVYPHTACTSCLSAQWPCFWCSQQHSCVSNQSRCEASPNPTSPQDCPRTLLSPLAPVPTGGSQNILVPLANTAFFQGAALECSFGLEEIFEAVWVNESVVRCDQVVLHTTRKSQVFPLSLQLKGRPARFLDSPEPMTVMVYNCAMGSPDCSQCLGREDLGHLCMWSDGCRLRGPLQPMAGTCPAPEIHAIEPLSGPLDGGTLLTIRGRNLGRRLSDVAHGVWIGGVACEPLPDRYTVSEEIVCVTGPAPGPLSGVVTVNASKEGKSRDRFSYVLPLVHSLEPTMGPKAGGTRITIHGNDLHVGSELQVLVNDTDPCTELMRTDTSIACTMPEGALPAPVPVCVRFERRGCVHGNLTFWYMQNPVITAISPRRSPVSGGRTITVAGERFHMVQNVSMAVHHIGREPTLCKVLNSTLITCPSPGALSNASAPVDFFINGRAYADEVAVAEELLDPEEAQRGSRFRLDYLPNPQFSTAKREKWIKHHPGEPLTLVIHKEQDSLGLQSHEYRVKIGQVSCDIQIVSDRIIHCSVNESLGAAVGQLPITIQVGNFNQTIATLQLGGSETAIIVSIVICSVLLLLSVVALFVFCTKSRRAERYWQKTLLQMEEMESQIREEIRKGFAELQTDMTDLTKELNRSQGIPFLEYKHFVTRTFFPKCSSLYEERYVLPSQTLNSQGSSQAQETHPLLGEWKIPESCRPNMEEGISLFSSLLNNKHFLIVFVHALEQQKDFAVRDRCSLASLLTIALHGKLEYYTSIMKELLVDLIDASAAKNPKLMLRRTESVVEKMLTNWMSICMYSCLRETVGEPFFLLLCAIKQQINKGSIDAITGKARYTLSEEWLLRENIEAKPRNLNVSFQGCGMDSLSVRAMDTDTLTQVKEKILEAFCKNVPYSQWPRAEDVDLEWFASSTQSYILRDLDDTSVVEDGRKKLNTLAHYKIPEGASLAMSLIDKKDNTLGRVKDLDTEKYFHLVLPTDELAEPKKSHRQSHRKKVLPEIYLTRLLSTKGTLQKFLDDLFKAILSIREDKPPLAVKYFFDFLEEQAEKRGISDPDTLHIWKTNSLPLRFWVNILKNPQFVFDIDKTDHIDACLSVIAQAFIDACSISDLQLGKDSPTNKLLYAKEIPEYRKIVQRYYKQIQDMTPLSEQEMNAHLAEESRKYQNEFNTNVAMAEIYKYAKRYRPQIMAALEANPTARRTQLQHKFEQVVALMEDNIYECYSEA
inactive: [1] -0.039 | [2] 0.082 | [3] 0.029

PFN3 (UniProt P60673)
inactive: [4] 0.072 | [5] -0.004

PPME1 (UniProt Q9Y570)
UniProt Q9Y570, sequence (Q9Y570 whole entry, looked up): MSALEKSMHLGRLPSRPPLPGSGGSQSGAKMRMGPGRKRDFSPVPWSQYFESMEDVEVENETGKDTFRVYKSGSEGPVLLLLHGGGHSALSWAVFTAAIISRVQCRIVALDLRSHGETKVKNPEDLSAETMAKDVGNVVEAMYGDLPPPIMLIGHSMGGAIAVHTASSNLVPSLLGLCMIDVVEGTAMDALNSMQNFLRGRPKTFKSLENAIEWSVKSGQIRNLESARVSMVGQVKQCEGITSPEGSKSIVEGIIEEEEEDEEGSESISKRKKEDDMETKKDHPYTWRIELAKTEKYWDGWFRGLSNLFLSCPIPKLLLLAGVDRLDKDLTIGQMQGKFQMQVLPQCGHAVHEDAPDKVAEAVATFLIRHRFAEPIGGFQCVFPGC
inactive: [1] 0.057 | [2] -0.02 | [3] 0.06

PRKCD (UniProt Q05655)
inactive: [1] 0.003 | [2] 0.022 | [4] 0.028 | [3] -0.003 | [5] 0.023

From the supplement of paper PMC10849652
